Experimental data published in the OligoGym collection.

biological target: CHID1; experiment: pooled miR-30 sensor sort-seq; sequence = guide strand; conditions: shRNA
Note: reference of the scale not given here.

Point of comparison: TAGTCGTAGGTCATGAGGCTGA, sensor-assay potency score (higher = more potent) -0.661. Against it:
- TTCGCCACTTGGACTTCGGGTC — higher, -0.182
- TTTGCCGAGCAGTAGCTGCGAT — higher, -0.629
- TAGTCCATACCATAGAAGTTGA — lower, -1.13
- TATCTCATCCTCACTGTCTAAG — lower, -0.858
- ATGCGCTGTAGAGTAGTCGTAG — higher, -0.323
- TCACTGTCTAAGACGTTCCGGA — higher, -0.147
- TGAAAACTGACTCTTCTCCAGC — higher, -0.645
- TTTGAGGTCCGTCACCACCAAA — lower, -1.77
- TGTAGAGTAGTCGTAGGTCATG — lower, -1.27
- TTCAGTGTCTGGATGTACCTGG — higher, 0.597
- AAACTGACTCTTCTCCAGCAGC — lower, -0.926

biological target: CHMP2A; experiment: as above; conditions: shRNA

Point of comparison: TGCAATGATTTTCTTCTCCTGG, sensor-assay potency score (higher = more potent) -0.535. Against it:
- AAACTTGCGCACATAGCGCCGG — higher, -0.531
- TTGAGTGTCTGGATCTTGAGGG — higher, 0.547
- ATCATTCATCATCTCCTCCTTC — higher, -0.0683
- TTGTTGGACTTGAGTGTCTGGA — lower, -0.834
- TTCATCTTCCTCATCACCCATG — lower, -0.68
- TCTAGTTTCTGTCGCTCGCGGT — lower, -0.825
- AAGTCTTTTGCCATGATGCGAA — lower, -0.973
- TTCAGCTGTCTGTTCATGGTGC — higher, 0.372
- AACTTGCGCACATAGCGCCGGG — lower, -1.16
- TTCATGGCTTGTGCCATCGAGT — lower, -1.33
- TTTCTGTCGCTCGCGGTCCAGC — lower, -1.66

biological target: CHRM2; experiment: as above; conditions: shRNA

Point of comparison: TAAAAAGTAATTGTTGACGGTC, sensor-assay potency score (higher = more potent) 0.0384. Against it:
- TATAAGGACTTGTAAGAGCCAG — lower, -0.37
- TTGGCTTCACTATCCTTCCTTG — lower, -0.217
- TCATCTTCACAATCTTGCGGGC — lower, -0.203
- TTCATAACTGAGGCATTGCTGA — lower, -0.852
- ATAAGGACTTGTAAGAGCCAGG — lower, -0.765
- TACATGAGTCACTTTTTGGGGT — lower, -0.152
- TATTAGAGGCAACAGCACTGAC — lower, -0.688
- TTTCATCTCCATTCTGACCTGA — higher, 0.602
- TTCATCTCCATTCTGACCTGAA — higher, 0.399
- TTTAATGGAAACCATGACTAGG — lower, -0.722
- TTAGAGTTCTCATCTTTGGAAT — lower, -1.06
- TTAGTCATCTTCACAATCTTGC — higher, 0.87
- TTTGTGACACAGAAGTACCTGT — higher, 0.495
